RAD52 anneal inh: inhibitors of human RAD52 DNA annealing | recombinant RAD52 DNA annealing, FRET fluorescence | inhibition, % at 18.7 µM | 360,000 compounds, 0.46% hits;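 active = every replicate showing at least 50% inhibition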
Target sequence (P43351 whole entry, looked up): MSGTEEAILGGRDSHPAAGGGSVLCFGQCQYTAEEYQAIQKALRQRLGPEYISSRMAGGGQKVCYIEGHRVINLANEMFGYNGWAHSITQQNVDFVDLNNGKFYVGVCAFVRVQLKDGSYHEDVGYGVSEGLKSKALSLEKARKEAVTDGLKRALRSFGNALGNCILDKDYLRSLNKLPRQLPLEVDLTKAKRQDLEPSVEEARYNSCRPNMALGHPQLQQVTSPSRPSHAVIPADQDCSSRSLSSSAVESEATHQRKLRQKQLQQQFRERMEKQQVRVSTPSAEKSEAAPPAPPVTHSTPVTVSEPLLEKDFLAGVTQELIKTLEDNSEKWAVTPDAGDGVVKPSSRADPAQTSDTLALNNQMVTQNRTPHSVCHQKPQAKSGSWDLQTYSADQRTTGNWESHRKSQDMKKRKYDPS
Casp6 inh: inhibitors of human caspase-6; 350,000 compounds, 0.53% hits; inhibition, % at 12.5 µM; P55212; purified caspase-6, Z-VEID-R110 cleavage fluorescence;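 active = mean inhibition across replicates at least about 35%, with every replicate also reaching that limit, limit read from the data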;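 note: 0% = median of neutral control wells and 100% = no fluorescence left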
MLL AF4-AF9 inh: blocks AF4 peptide binding to human AF9 | P42568 | AlphaScreen, biotin-AF4 peptide binding to FLAG-AF9 | inhibition, % at 10 µM | 350,000 compounds, 0.47% hits | AID 651704;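 active = every replicate reaching a set inhibition limit, whatever the replicate mean, cut at about 25% in these data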;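 note: 0% = plate neutral control median and 100% = total signal loss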
NSD2 HMT inh: inhibitors of human histone methyltransferase NSD2; 310,000 compounds, 0.54% hits; inhibition, % at 12.5 µM; NSD2 peptide methylation, AlphaScreen, 120 min; in the data active = inhibition above about 50%
rRNA inh HTS: inhibits bacterial ribosomal RNA function over humanized ribosomes; 350,000 compounds, 1.6% hits; E. coli WT GFP vs humanized-ribosome RFP mutants, fluorescence, 24 h; stronger effect = lower value; DMSO median 0, no signal -100; GFP signal change (wild-type ribosome), % (concentration not given with the values);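 active = significant combined selectivity score with lowered wild-type GFP, culture density cut under 30%, mutant RFP and density less affected; inactive = any of these conditions unmet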
CASP1 counter: caspase-1 (human) inhibition counter-screen. shares compounds with Casp6 inh. purified caspase-1, Z-YVAD-R110 cleavage fluorescence. activity change, negative = inhibition, % at 35 µM. 100 tested, under 10 active. AID 743289;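 active = compounds lowering fluorescence whose fitted half-maximal concentration is no more than twice their top tested dose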
Starred values were filed as active, the others as inactive. Shown are actives, neighbours in structure and some others; about 2.5% of the full set was active somewhere.

How did O=C(Nc1ccc2nc3n(c(=O)c2c1)CCCCC3)c1c(F)ccc([N+](=O)[O-])c1F do in these assays?
RAD52 anneal inh: -13; Casp6 inh: 60*; MLL AF4-AF9 inh: 4; NSD2 HMT inh: 25; rRNA inh HTS: -22*; CASP1 counter: 14

How did O=C(CSc1ncc(-c2ccccc2)[nH]1)Nc1cccc(O)c1 do in these assays?
RAD52 anneal inh: -24; Casp6 inh: 3; MLL AF4-AF9 inh: 13; NSD2 HMT inh: 7; rRNA inh HTS: -26

What do the screens show for `[O-][n+]1onc2c1CCc1c-2nn(-c2ccccc2Cl)[n+]1[O-]`?
RAD52 anneal inh: -8; Casp6 inh: 82*; MLL AF4-AF9 inh: 9; NSD2 HMT inh: 4; rRNA inh HTS: 83; CASP1 counter: -1

Results for CCCN(CC(=O)Nc1ccc(F)c(F)c1F)Cc1cc(=O)n2ccsc2n1 ?
RAD52 anneal inh: -7; Casp6 inh: -2; MLL AF4-AF9 inh: 1; NSD2 HMT inh: 0; rRNA inh HTS: 5

Results for C[C@@H]1CN([C@@H](C)CO)C(=O)c2cccc(NC(=O)C3CC3)c2O[C@H]1CN(C)CC1CCCCC1 ?
RAD52 anneal inh: -7; Casp6 inh: 2; MLL AF4-AF9 inh: -2; rRNA inh HTS: -2

Results for CCN(CCCn1c(=S)[nH]c2ncccc2c1=O)c1ccccc1 ?
NSD2 HMT inh: 2

What do the screens show for `Cn1cnnc1SCC(=O)Nc1ncc([N+](=O)[O-])s1`?
RAD52 anneal inh: -25; Casp6 inh: 39*; MLL AF4-AF9 inh: -6; NSD2 HMT inh: 35; rRNA inh HTS: -11; CASP1 counter: -4

Results for CC(C)C#Cc1ccc([C@@H]2[C@@H](CO)N3C(=O)CN(C(=O)c4ccc5c(c4)OCO5)C[C@H]23)cc1 ?
RAD52 anneal inh: 1; Casp6 inh: 5; MLL AF4-AF9 inh: 3; rRNA inh HTS: 4

What do the screens show for `CCOc1cccc2sc(=NC(=O)c3ccco3)n(CC(=O)OC)c12`?
RAD52 anneal inh: -13; Casp6 inh: 0; MLL AF4-AF9 inh: -5; NSD2 HMT inh: 7; rRNA inh HTS: 4

What do the screens show for `O=C(COC(=O)c1ccc([N+](=O)[O-])s1)Nc1cccc(S(=O)(=O)NC2=NCCCCC2)c1`?
RAD52 anneal inh: -11; Casp6 inh: 98*; MLL AF4-AF9 inh: -27; rRNA inh HTS: 2; CASP1 counter: 13

How did O=C(COC(=O)c1ccc([N+](=O)[O-])s1)Nc1ccc(F)cc1 do in these assays?
RAD52 anneal inh: 3; Casp6 inh: 98*; MLL AF4-AF9 inh: 2; rRNA inh HTS: -51; CASP1 counter: 2

What do the screens show for `CO[C@H]1CN(C)C(=O)c2cc(NC(C)=O)ccc2OC[C@@H](C)N(C(=O)CC2CC2)C[C@H]1C`?
RAD52 anneal inh: 20; Casp6 inh: 56*; MLL AF4-AF9 inh: 12; rRNA inh HTS: -1; CASP1 counter: -8

Results for O=C1NC(=O)C(=Cc2ccccc2[N+](=O)[O-])S1 ?
RAD52 anneal inh: -15; Casp6 inh: 67*; MLL AF4-AF9 inh: 1; NSD2 HMT inh: 34; rRNA inh HTS: -12; CASP1 counter: 4

What do the screens show for `COCC(=O)N1CC[C@@H]2[C@H]1c1cc(-c3cccc(OC)c3)ccc1N(C)[C@H]2CO`?
RAD52 anneal inh: -6; Casp6 inh: -1; MLL AF4-AF9 inh: -2; rRNA inh HTS: 1

What do the screens show for `CC(=O)c1ccc(-c2ccc(C(=O)NCC(c3ccc(F)cc3)N3CCOCC3)o2)cc1` (centres undefined)?
RAD52 anneal inh: -47; Casp6 inh: 4; MLL AF4-AF9 inh: -12; NSD2 HMT inh: 3; rRNA inh HTS: -14

Results for O=C(CNc1ccc(Br)cc1)Nc1cccc(S(=O)(=O)N2CCCC2)c1 ?
RAD52 anneal inh: 0; Casp6 inh: 1; MLL AF4-AF9 inh: 2; NSD2 HMT inh: -4; rRNA inh HTS: -11

How did COc1cccc(-c2nc(N3CCCCC3C)c3ccccc3n2)c1O (centres undefined) do in these assays?
NSD2 HMT inh: -45

How did CC[C@H](CO)Oc1cc(NCc2cccc(N)c2)c2ncn(C(C)C)c2c1 do in these assays?
RAD52 anneal inh: 16; Casp6 inh: 46*; MLL AF4-AF9 inh: 11; rRNA inh HTS: -5; CASP1 counter: -4

Results for O=P(c1ccccc1)(c1ccccc1)c1cc(S(=O)(=O)O)ccc1O ?
RAD52 anneal inh: -12; Casp6 inh: 77*; MLL AF4-AF9 inh: -1; NSD2 HMT inh: 29; rRNA inh HTS: 1; CASP1 counter: 5

How did C[C@H](CO)N1C[C@H](C)[C@@H](CN(C)S(=O)(=O)c2cn(C)cn2)Oc2c(NC(=O)Cc3ccccc3)cccc2C1=O do in these assays?
rRNA inh HTS: 1

Source: PubChem (Broad Institute)
